According to paper PMC7819943, “Rice protein-binding microarrays: a tool to detect cis-acting elements near promoter regions in rice”:
Whole data set: some 68,000 sequences, median “fluorescence intensity (a.u.)” near 9,100, cut for the highest 2% near 16,000. The full list was thinned out, with the highest values kept by preference.

biological target: OsWRKY34 (Oryza sativa, UniProt Q0JBA9 1-250); assay: protein-binding microarray (RPBM); PBS, 2% BSA, 51.3 ng/ul salmon testes DNA, 50 uM zinc acetate, 200 nM TF, 25 C, 1 h; high values mean tight binding; conditions: protein: recombinant; tags: N-terminal polyhistidine and DsRed monomer fusion (pET32a); label: CyDye5-dUTP incorporated in the synthesized complementary strand; 3' TTTTT single-stranded linker to array surface; dsDNA, one strand shown
Method in brief: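 Transcription factors were made in E. coli BL21-CodonPlus as N-terminal fusions to a polyhistidine tag and DsRed, then purified on Ni–NTA. After primer extension with Cy5-dUTP and blocking with 2% BSA, a custom Agilent array was exposed for 1 h at 25 °C to 200 nM protein in PBS, 2% BSA, salmon testes DNA and 50 µM zinc acetate. Washed arrays were scanned on an Axon 4000B, and the binding signal is per-feature fluorescence intensity in arbitrary units.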

Chain of OsWRKY34 (Q0JBA9 entry or part of it): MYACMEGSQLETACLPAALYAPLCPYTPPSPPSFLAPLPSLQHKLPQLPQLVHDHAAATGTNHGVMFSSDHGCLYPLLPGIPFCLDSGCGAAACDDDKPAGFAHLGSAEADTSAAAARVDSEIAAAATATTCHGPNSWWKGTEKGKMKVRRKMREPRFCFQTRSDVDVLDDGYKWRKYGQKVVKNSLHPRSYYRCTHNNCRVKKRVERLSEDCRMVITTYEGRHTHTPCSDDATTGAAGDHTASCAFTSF

Q: With “GAGTTGGGTTGGAGTGGTTTGGATCGCTGCTTCACTAGGGCGGAGTCACCTAGTGCAG” as the sequence, how does the binding signal read?
A: 27400 fluorescence intensity (a.u.)

Q: With “TCTTTTTTCTCTTCTTCTTCTCCTCCATTCCATTCCATTTCGGAGTCACCTAGTGCAG” as the sequence, how does the binding signal read?
A: 8930 fluorescence intensity (a.u.)

Q: “CGTCGATGCCAATACAATAACCATCATCATCATCATCATTCGGAGTCACCTAGTGCAG” was tested. Which binding signal did it give?
A: 8210 fluorescence intensity (a.u.)

Q: Which binding signal does the source give for “GTTGGAGTTGGAGGAGGTGGTGCCGTGGTGGGGATTGATGCGGAGTCACCTAGTGCAG” here?
A: 10500 fluorescence intensity (a.u.)

Q: For “GTGGGAGGGAGGGCGGCGAGCTGCGCGGCGAACCTCGAGCCGGAGTCACCTAGTGCAG”, which binding signal is on record?
A: 8120 fluorescence intensity (a.u.)

Q: For “GGTGGTTGGGTACTTGGGTTGGGTTTGGGTTTTTAGGTTTCGGAGTCACCTAGTGCAG”, which binding signal is on record?
A: 29100 fluorescence intensity (a.u.)

Q: How did the binding signal turn out when “ACCATCTCTCTCTCTCTCTCTGCATGCATATCTTCTCCTCCGGAGTCACCTAGTGCAG” was run?
A: 14300 fluorescence intensity (a.u.)

Q: “CGAAATGTTTGACGTCGTTGACTTTTTAGCACATGTTTAACGGAGTCACCTAGTGCAG” was tested. Which binding signal did it give?
A: 22800 fluorescence intensity (a.u.)

Q: With “CAGCACCAACGTTCTCTTCGGCCGATTCGGCGATTGCATCCGGAGTCACCTAGTGCAG” as the sequence, how does the binding signal read?
A: 8930 fluorescence intensity (a.u.)

Q: “CCTCTCGGGCGCCTCTCCTCTCCATCATTCCTCCCACTGCCGGAGTCACCTAGTGCAG” was tested. Which binding signal did it give?
A: 9880 fluorescence intensity (a.u.)

Q: How did the binding signal turn out when “CCACAACACCGCAACACACTGTCCTTGCTTCTTCATTGATCGGAGTCACCTAGTGCAG” was run?
A: 8750 fluorescence intensity (a.u.)

Q: How did the binding signal turn out when “AGGCCATCATCACTTTAGTCTTATTTTCGTCACCATCATCCGGAGTCACCTAGTGCAG” was run?
A: 10300 fluorescence intensity (a.u.)

Q: With “GGTTTTCCCTGGATGCCGAGAGGGTTTGGGTGCGCGCCGCCGGAGTCACCTAGTGCAG” as the sequence, how does the binding signal read?
A: 8910 fluorescence intensity (a.u.)

Q: For “CTTCTCTTTGTTTTCTTGTTTGCTTGCTTGGTGTAAAGAACGGAGTCACCTAGTGCAG”, which binding signal is on record?
A: 16100 fluorescence intensity (a.u.)

Q: For “TAGATTCTCTTTCTATTTTCTTTCCACTTAGCTTAGATATCGGAGTCACCTAGTGCAG”, which binding signal is on record?
A: 9100 fluorescence intensity (a.u.)

Q: For “GCGGTGGAGGGCCGGCGGAGAGGGGAGCAGCGGTGGAGGGCGGAGTCACCTAGTGCAG”, which binding signal is on record?
A: 11000 fluorescence intensity (a.u.)

Q: With “AGTCTGGCTTGCACATCTGCTGTTTACAACACATCAAATTCGGAGTCACCTAGTGCAG” as the sequence, how does the binding signal read?
A: 9810 fluorescence intensity (a.u.)

Q: “TTCATATACACATATAGTTTTACATATTTCATATTTTTTTCGGAGTCACCTAGTGCAG” was tested. Which binding signal did it give?
A: 9360 fluorescence intensity (a.u.)

Q: “CTTGGGGAAGGCGGCGGGTGTCGGGGAGGGCGAGGGTATCCGGAGTCACCTAGTGCAG” was tested. Which binding signal did it give?
A: 18000 fluorescence intensity (a.u.)

Q: Which binding signal does the source give for “TTCCTCCGTTTTCTCCGTTCGTCTTCCTCCGCTTCCGAAGCGGAGTCACCTAGTGCAG” here?
A: 18000 fluorescence intensity (a.u.)

Q: With “AGACGAACAGTCAAATATGTGCTAAAAAGTCAACGGTGTCCGGAGTCACCTAGTGCAG” as the sequence, how does the binding signal read?
A: 17500 fluorescence intensity (a.u.)

Q: “GGGGTGGCGGCGGCGGCTGCGCGCGGGCGGTGGCGCGGGGCGGAGTCACCTAGTGCAG” was tested. Which binding signal did it give?
A: 12000 fluorescence intensity (a.u.)

Q: Which binding signal does the source give for “ATTGGTGGTAATCGGAGGTGGAGGTGGGCGTGATGATCTCCGGAGTCACCTAGTGCAG” here?
A: 11100 fluorescence intensity (a.u.)

Q: With “GTCCGCATCCAATTCCCGGGCCATTCGAAATCCCCAACACCGGAGTCACCTAGTGCAG” as the sequence, how does the binding signal read?
A: 10200 fluorescence intensity (a.u.)

Q: For “AATTCCGGTGGTTCACCGCCGGTGAGGGTTGGAGGAGGGGCGGAGTCACCTAGTGCAG”, which binding signal is on record?
A: 8160 fluorescence intensity (a.u.)

Q: “GGAGTGTTTCTGTTGTTGCATGTGATGAGTGCATTATCATCGGAGTCACCTAGTGCAG” was tested. Which binding signal did it give?
A: 11000 fluorescence intensity (a.u.)

Q: “CTCGTCACTCGTCTCGTCTCGCACAGTCGCAGCTGCTGCGCGGAGTCACCTAGTGCAG” was tested. Which binding signal did it give?
A: 8390 fluorescence intensity (a.u.)

Q: How did the binding signal turn out when “CGACGTACCGTAGCCGATTTCTGTTGCTATTATCATGTTCCGGAGTCACCTAGTGCAG” was run?
A: 9450 fluorescence intensity (a.u.)

Q: “ACAGCTCTGCTCAACCTTGCCATCTCGATCAATCGATCCTCGGAGTCACCTAGTGCAG” was tested. Which binding signal did it give?
A: 11400 fluorescence intensity (a.u.)

Q: For “AGTCAGTGGGTAAATTCTTTAAAAACTCCTATGTTTTTTCCGGAGTCACCTAGTGCAG”, which binding signal is on record?
A: 9550 fluorescence intensity (a.u.)

Q: “AATTTTCTTAAAATTTGAGGTTTAGTTTGACTTTCTTTTTCGGAGTCACCTAGTGCAG” was tested. Which binding signal did it give?
A: 9400 fluorescence intensity (a.u.)

Q: “GAGGCCGGGGTCGGGGCGAGCGAGGCGAGAGGGGAGGAGGCGGAGTCACCTAGTGCAG” was tested. Which binding signal did it give?
A: 8910 fluorescence intensity (a.u.)

Q: For “ATCCACTTATATATACACACATTTGTAATTTGTATCTATACGGAGTCACCTAGTGCAG”, which binding signal is on record?
A: 8270 fluorescence intensity (a.u.)

Q: How did the binding signal turn out when “ACCGCACAGAGAGGGAGGAGGCGGGGAGGACGGTGAGGGGCGGAGTCACCTAGTGCAG” was run?
A: 10500 fluorescence intensity (a.u.)

Q: For “TGTGTTTGAGGGGTGTGTATGTGTTGTGTTGTAGGTCAACCGGAGTCACCTAGTGCAG”, which binding signal is on record?
A: 9510 fluorescence intensity (a.u.)

Q: How did the binding signal turn out when “GAACGGTCAAACATGTGCTAAAAAGTCAACGGTGTCAAACCGGAGTCACCTAGTGCAG” was run?
A: 10100 fluorescence intensity (a.u.)

Q: For “CGAGGGAGGGGAGGCGGCGGAGGCGAGAGAGGAGAGGGGACGGAGTCACCTAGTGCAG”, which binding signal is on record?
A: 11000 fluorescence intensity (a.u.)

Q: Which binding signal does the source give for “CTCTCTCTCTCCTCGCGTGACTCGCGCGTGCCCTCGCCGCCGGAGTCACCTAGTGCAG” here?
A: 8130 fluorescence intensity (a.u.)

Q: How did the binding signal turn out when “TTTGGGGTGTGTTTTTGTCTAGAGGTAAAGTTTTTAAAGTCGGAGTCACCTAGTGCAG” was run?
A: 10600 fluorescence intensity (a.u.)

Q: With “GGCGGCGGTGATTCGGGGATGCGGCGCGGCGGGGAGGAGGCGGAGTCACCTAGTGCAG” as the sequence, how does the binding signal read?
A: 10100 fluorescence intensity (a.u.)

Q: Which binding signal does the source give for “TGAGGGCTGCTGTGCTATTCTTCCTGGACATCTCTGGGTCCGGAGTCACCTAGTGCAG” here?
A: 8650 fluorescence intensity (a.u.)

Q: With “TCCATTTCCCGCCGCCTCCCCTCTCGCGATCCATATCCATCGGAGTCACCTAGTGCAG” as the sequence, how does the binding signal read?
A: 8050 fluorescence intensity (a.u.)
